Inconclusive results are not listed. Where a call stands in place of a potency, no number is given. Activity calls are given as the source filed them. Calls follow the shape of the full dose curve.
Experiment: qHTS assay to identify small molecule agonists of the NFkB signaling pathway - cell viability counter screen (AID 1159515); also: nearly all actives have a fitted effect of over 55% in size
Conditions: NFkB-bla ME-180 viability, CellTiter-Glo luminescence, 5 h; series mostly up to 61 µM
Outline: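 Read by CellTiter-Glo luminescence (30 min, room temperature) in the wells also used for the beta-lactamase FRET read. ME-180 NFkB-bla cells at 2,000 per well were plated overnight, then exposed to compound for 5 hr at 37 C.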
Potency is read from the fitted curve at half-maximal effect.

SMILES | Potency
CC(C)(C)CC(C)(C)c1ccc(O)cc1 | 21.9 µM (active)
CNC(=O)Oc1cccc(N=CN(C)C)c1 | inactive
c1ccc2sc(SNC3CCCCC3)nc2c1 | inactive
O=C(N[C@H]1CN2CCC1CC2)c1ccc2c(c1)OCCO2 | inactive
C=CCOC(=O)C(C)(C)OC(=O)c1cc(-n2c(=O)cc(C(F)(F)F)n(C)c2=O)ccc1Cl | inactive
C=CCc1ccc(OC(=O)Cc2ccccc2)c(OC)c1 | inactive
O=[N+]([O-])O[C@H]1CO[C@H]2[C@@H]1OC[C@H]2O[N+](=O)[O-] | inactive
C[C@H]1[C@@H]2Cc3ccc(O)cc3[C@@]1(C)CCN2C | inactive
Cc1cnc(C2=NC(C)(C(C)C)C(=O)N2)c(C(=O)O)c1 (stereo unspecified) | inactive
Cc1ncc(C[n+]2csc(CCO)c2C)c(N)n1 | inactive
COc1cc(CC(C)N)c(OC)cc1Br (stereo unspecified) | inactive
C[Si](Cn1cncn1)(c1ccc(F)cc1)c1ccc(F)cc1 | inactive
Cc1nc2ccccc2c(=O)n1-c1ccccc1Cl | inactive
CN(C)C(=O)Nc1cccc(OC(=O)NC(C)(C)C)c1 | inactive
CN(C)c1ccc(N=O)cc1 | 43.6 µM (active)
NP(N)(=O)NC(=O)c1ccc(F)cc1 | inactive
OC[P+](CO)(CO)CO | inactive
C[C@@H]1C[C@@H]([C@H](O)CC2CC(=O)NC(=O)C2)C(=O)[C@@H](C)C1 | inactive
COC1=CC(=O)O[C@@H](/C=C/c2ccc3c(c2)OCO3)C1 | inactive
CCN(C(C)=O)c1cccc(-c2ccnc3c(C#N)cnn23)c1 | inactive
CCOC(=O)c1cn2nc(OP(=S)(OCC)OCC)cc2nc1C | inactive

— PubChem BioAssay (Tox21)
